# In PubChem BioAssay (NCATS):
# Records with an inconclusive call do not appear. Entries that show only a call come without a potency. Calls of active or inactive are those of the source. The call rests on the fitted dose curve; in most records, active means well fitted curve in the direction sought with a large enough effect; inconclusive means small, poorly fitted or top-dose-only effect, or another doubt; inactive means no such curve, though single readings can be large; an effect the other way counts as inactive or inconclusive. Bridge positions count the residues as written; N and C are the ends. Square brackets hold non-standard residues; d marks the D form. Peptide text beside a SMILES is read from it. * marks the point of attachment. Ileψ(thiazoline)Cys = CC[C@H](C)[C@H](N)C1=N[C@H](C(=O)*)CS1; d(aIle) = CC[C@H](C)[C@@H](N)C(=O)O; dOrn = NCCC[C@@H](N)C(=O)O
# Columns and labels:
# [1] = S16 Schwann cell viability assay (CellTiter-Glo assay) (AID 624031); settings: S16 rat Schwann cells viability, 24 h; series mostly up to 25.7 µM;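 further: native untransfected S16 rat Schwann cells; cellular ATP luminescence as a viability measure; nearly all actives have a fitted effect of over 70% in size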
# In short: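 Cells were seeded at 500-750 per well in phenol red-free DMEM with 10% FBS and left overnight. Compounds or DMSO were pinned in, incubation ran 24 h at 37 °C/5% CO2, then CellTiter-Glo reagent was added and luminescence measured.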
# [2] = S16 Schwann cell PMP22 intronic element firefly luciferase assay (AID 624032); settings: S16 rat Schwann cells, PMP22 element FLuc, 24 h; series mostly up to 25.7 µM; further: nearly all actives have a fitted effect of over 30% in size; further: potency means the concentration at half of the fitted maximal effect
# In short: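 Rat S16 Schwann cells stably carrying firefly luciferase driven by a PMP22 intronic element, in 10% FBS, treated 24 h at 37 C. ONE-Glo luminescence normalized to PTC124 control and DMSO (0%); curves classed by r2, magnitude and activity.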
# AS120 = experiment: qHTS profiling for inhibitors of Plasmodium falciparum proliferation (AID 504749); further: nearly all actives have a fitted effect of over 60% in size; further: potency means the concentration at half of the fitted maximal effect; settings: P. falciparum in erythrocytes, SYBR Green DNA, 72 h; series mostly up to 12.8 µM
# In short: (§1)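 SYBR Green fluorescence (ex 485 nm, em 535 nm) reports parasite DNA after 72 h compound exposure of infected red cells at 0.3% parasitemia, 2.5% hematocrit; signal normalized to 0.29 uM artemisinin and vehicle wells.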
# CP201 = experiment: as above; settings: P. falciparum in erythrocytes, SYBR Green DNA, 72 h; series mostly up to 12.8 µM
# In short: as §1
# CP217 = experiment: as above; settings: P. falciparum in erythrocytes, SYBR Green DNA, 72 h; series mostly up to 12.8 µM
# In short: as §1
# CP237 = experiment: as above; settings: P. falciparum in erythrocytes, SYBR Green DNA, 72 h; series mostly up to 12.8 µM
# In short: as §1
# CP250 = experiment: as above; settings: P. falciparum in erythrocytes, SYBR Green DNA, 72 h; series mostly up to 12.8 µM
# In short: as §1
# CP256 = experiment: as above; settings: P. falciparum in erythrocytes, SYBR Green DNA, 72 h; series mostly up to 12.8 µM
# In short: as §1
# CP266 = experiment: as above; settings: P. falciparum in erythrocytes, SYBR Green DNA, 72 h; series mostly up to 12.8 µM
# In short: as §1
# CP268 = experiment: as above; settings: P. falciparum in erythrocytes, SYBR Green DNA, 72 h; series mostly up to 12.8 µM
# In short: as §1
# CP297 = experiment: as above; settings: P. falciparum in erythrocytes, SYBR Green DNA, 72 h; series mostly up to 12.8 µM
# In short: as §1
# CP315 = experiment: as above; settings: P. falciparum in erythrocytes, SYBR Green DNA, 72 h; series mostly up to 12.8 µM
# In short: as §1
# CP329 = experiment: as above; settings: P. falciparum in erythrocytes, SYBR Green DNA, 72 h; series mostly up to 12.8 µM
# In short: as §1
# Dd2 = experiment: as above; settings: P. falciparum in erythrocytes, SYBR Green DNA, 72 h; series mostly up to 12.8 µM
# In short: as §1
# ECU = experiment: as above; settings: P. falciparum in erythrocytes, SYBR Green DNA, 72 h; series mostly up to 12.8 µM
# In short: as §1
# FAB9 = experiment: as above; settings: P. falciparum in erythrocytes, SYBR Green DNA, 72 h; series mostly up to 12.8 µM
# In short: as §1
# HB3 = experiment: as above; settings: P. falciparum in erythrocytes, SYBR Green DNA, 72 h; series mostly up to 12.8 µM
# In short: as §1
# ICS = experiment: as above; settings: P. falciparum in erythrocytes, SYBR Green DNA, 72 h; series mostly up to 12.8 µM
# In short: as §1
# PAD = experiment: as above; settings: P. falciparum in erythrocytes, SYBR Green DNA, 72 h; series mostly up to 12.8 µM
# In short: as §1
# PC49 = experiment: as above; settings: P. falciparum in erythrocytes, SYBR Green DNA, 72 h; series mostly up to 12.8 µM
# In short: as §1
SMILES,outcome [1],Potency [2],Potency (AS120),Potency (CP201),Potency (CP217),Potency (CP237),Potency (CP250),Potency (CP256),Potency (CP266),Potency (CP268),Potency (CP297),Potency (CP315),Potency (CP329),Potency (Dd2),Potency (ECU),Potency (FAB9),Potency (HB3),Potency (ICS),Potency (PAD),Potency (PC49)
CCN[C@@H]1CN(CCCOC)S(=O)(=O)c2sc(S(N)(=O)=O)cc21,inactive,inactive,inactive,inactive,inactive,inactive,inactive,inactive,inactive,inactive,inactive,inactive,inactive,inactive,inactive,inactive,inactive,inactive,inactive,inactive
Cc1ccc2c(c1)c1c3n2CCN[C@H]3CCC1,,inactive,inactive,inactive,inactive,12.6 µM (active),inactive,inactive,inactive,inactive,,inactive,inactive,,,inactive,inactive,,,inactive
Cc1onc(-c2ccccc2Cl)c1C(=O)N[C@H]1C(=O)N2[C@H]1SC(C)(C)[C@H]2C(=O)O,inactive,,inactive,inactive,inactive,inactive,inactive,inactive,,inactive,inactive,inactive,inactive,inactive,inactive,inactive,inactive,inactive,inactive,inactive
CC[C@](C)(CN(C)C)OC(=O)c1ccccc1,inactive,inactive,inactive,inactive,inactive,,inactive,inactive,inactive,inactive,inactive,inactive,inactive,5.01 µM (active),inactive,inactive,inactive,inactive,inactive,inactive
CC(C)(C)NC[C@@H](O)COc1ccccc1C1CCCC1,,,3.98 µM (active),,3.16 µM (active),3.55 µM (active),,3.98 µM (active),,,7.21 µM (active),,,1.58 µM (active),3.55 µM (active),,3.16 µM (active),1.41 µM (active),3.16 µM (active),2.24 µM (active)
Cc1ccsc1/C=C\C1=NCCCN1C,inactive,inactive,inactive,inactive,inactive,inactive,inactive,inactive,inactive,inactive,inactive,inactive,inactive,inactive,inactive,inactive,inactive,inactive,inactive,inactive
CO[C@@H]1C[C@H](O[C@H]2[C@@H](C)[C@H](O[C@@H]3O[C@@H](C)C[C@@H](N(C)C)[C@@H]3OC(C)=O)[C@H](C)C[C@]3(CO3)C(=O)[C@H](C)[C@H](OC(C)=O)[C@H](C)[C@H](C)OC(=O)[C@@H]2C)O[C@H](C)[C@@H]1OC(C)=O,inactive,inactive,inactive,inactive,inactive,inactive,inactive,inactive,inactive,inactive,inactive,inactive,,inactive,inactive,inactive,inactive,inactive,inactive,inactive
C[C@H](O)Cn1cnc2c1c(=O)n(C)c(=O)n2C,inactive,inactive,inactive,inactive,inactive,inactive,inactive,inactive,inactive,inactive,inactive,inactive,inactive,inactive,inactive,inactive,inactive,inactive,inactive,inactive
CCC(=O)OCC(=O)[C@@]1(OC(=O)CC)[C@H](C)C[C@@H]2[C@@H]3[C@H]([C@@H](O)C[C@@]21C)[C@]1(C)C=CC(=O)C=C1C[C@@H]3Cl,inactive,inactive,,inactive,,,,,inactive,,5.1 µM (active),inactive,inactive,,,,3.55 µM (active),1.12 µM (active),,
C#C[C@]1(O)CC[C@@H]2[C@H]3CCC4=CCCC[C@@H]4[C@@H]3CC[C@@]21C,inactive,5.49 µM (active),inactive,inactive,inactive,inactive,inactive,inactive,inactive,inactive,inactive,inactive,inactive,inactive,inactive,inactive,inactive,inactive,inactive,inactive
C[C@H](CCC(=O)O)[C@H]1CC[C@@H]2[C@@H]3[C@@H](O)C[C@H]4C[C@@H](O)CC[C@@]4(C)[C@H]3CC[C@@]21C,inactive,inactive,inactive,inactive,inactive,inactive,inactive,inactive,inactive,inactive,inactive,inactive,inactive,inactive,inactive,inactive,inactive,inactive,inactive,inactive
NC[C@@H]1O[C@@H](O[C@H]2[C@H](O)[C@H](O[C@@H]3O[C@H](CO)[C@@H](O)[C@H](N)[C@@H]3O)[C@@H](N)C[C@H]2N)[C@H](N)C[C@@H]1O,inactive,inactive,inactive,inactive,inactive,inactive,inactive,inactive,inactive,inactive,inactive,inactive,inactive,inactive,inactive,inactive,inactive,inactive,inactive,inactive
CCOC(=O)O[C@@H](C)OC(=O)[C@@H]1N2C(=O)[C@@H](NC(=O)[C@@H](N)c3ccccc3)[C@H]2SC1(C)C,inactive,inactive,inactive,inactive,inactive,inactive,inactive,inactive,inactive,inactive,inactive,inactive,inactive,inactive,inactive,inactive,inactive,inactive,inactive,inactive
Clc1ccc([C@H](Cn2ccnc2)OCc2c(Cl)cccc2Cl)c(Cl)c1,inactive,,1.26 µM (active),,2.24 µM (active),3.16 µM (active),2.51 µM (active),,,,,,,3.55 µM (active),1.78 µM (active),,3.98 µM (active),1.58 µM (active),3.55 µM (active),
CO[C@]1(NC(=O)[C@H](C(=O)O)c2ccc(O)cc2)C(=O)N2C(C(=O)O)=C(CSc3nnnn3C)CO[C@H]21,inactive,inactive,inactive,inactive,inactive,inactive,inactive,inactive,inactive,inactive,inactive,,inactive,inactive,inactive,inactive,inactive,inactive,inactive,inactive
CCN(CCCCOC(=O)c1ccc(OC)c(OC)c1)[C@@H](C)Cc1ccc(OC)cc1,inactive,inactive,inactive,,inactive,inactive,inactive,inactive,inactive,inactive,inactive,inactive,,inactive,inactive,inactive,inactive,,inactive,inactive
CC(=O)OCC(=O)[C@@]1(O)CC[C@@H]2[C@H]3CCC4=CC(=O)C=C[C@]4(C)[C@]3(F)[C@@H](O)C[C@@]21C,inactive,inactive,inactive,inactive,inactive,inactive,inactive,inactive,inactive,inactive,inactive,inactive,inactive,inactive,inactive,inactive,inactive,inactive,inactive,inactive
CC(C)(C)NC[C@H](O)COc1cccc2c1CCC(=O)N2,inactive,,inactive,inactive,inactive,inactive,inactive,inactive,inactive,inactive,inactive,inactive,inactive,inactive,inactive,inactive,inactive,inactive,inactive,inactive
CC[C@H](C)[C@H](N)C1=N[C@H](C(=O)N[C@@H](CC(C)C)C(=O)N[C@@H](CCC(=O)O)C(=O)N[C@@H](C(=O)N[C@H]2CCCCNC(=O)[C@@H](CC(N)=O)NC(=O)[C@@H](CC(=O)O)NC(=O)[C@@H](Cc3cnc[nH]3)NC(=O)[C@@H](Cc3ccccc3)NC(=O)[C@@H]([C@@H](C)CC)NC(=O)[C@@H](CCCN)NC2=O)[C@@H](C)CC)CS1 ({Ileψ(thiazoline)Cys}-LE[d(aIle)]K[dOrn][d(aIle)][dF][dH][dD][dN]; lactam 4-C),inactive,inactive,inactive,inactive,inactive,inactive,inactive,inactive,inactive,inactive,inactive,inactive,inactive,inactive,inactive,inactive,inactive,inactive,inactive,inactive
C[C@@H]1C[C@H]2[C@@H]3C[C@H](F)C4=CC(=O)C=C[C@@]4(C)[C@]3(F)[C@H](O)C[C@]2(C)[C@@]1(O)C(=O)CO,inactive,inactive,inactive,inactive,inactive,inactive,inactive,inactive,inactive,inactive,inactive,inactive,inactive,inactive,inactive,inactive,inactive,inactive,inactive,inactive
CCc1c(C)[nH]c2c1C(=O)[C@H](CN1CCOCC1)CC2,inactive,inactive,inactive,inactive,inactive,inactive,inactive,inactive,inactive,inactive,inactive,inactive,inactive,inactive,inactive,inactive,inactive,inactive,inactive,inactive
O=C(O)COCCN1CCN([C@@H](c2ccccc2)c2ccc(Cl)cc2)CC1,inactive,inactive,inactive,inactive,inactive,inactive,inactive,inactive,inactive,inactive,inactive,inactive,inactive,inactive,inactive,inactive,,,inactive,inactive
Cc1cccc(CN2CCN([C@@H](c3ccccc3)c3ccc(Cl)cc3)CC2)c1,inactive,inactive,,inactive,,inactive,,inactive,inactive,inactive,inactive,inactive,inactive,,,inactive,,2.82 µM (active),,inactive
C[C@@H](CNC1CCCCC1)OC(=O)c1ccccc1,inactive,inactive,,inactive,,3.16 µM (active),,,inactive,,,inactive,inactive,4.47 µM (active),,,3.98 µM (active),1.78 µM (active),3.16 µM (active),
